Key:
Test in all cases: PBM binding z-score (relative to random genomic background probes); higher = stronger binding; sequences stand for … in GC…GCGATTGACAGCGTAGAATGAAGG
[1] = tested on: FXR:RXRa (NR concentration 270 nM, RXRa partner concentration 90 nM)
Summary of the method: (§1)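 Binding z-scores were set against random background probes. The data came from custom Agilent 4×180K protein-binding microarrays carrying double-stranded probes with 34-nt variable regions, incubated 1 h with ligand-free nuclear receptor dimers. Partner-specific antibodies detected binding, and scanned fluorescence was regression-normalized.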

[2] = tested on: LXRa:RXRa (NR concentration 270 nM, RXRa partner concentration 90 nM)
Summary of the method: as §1

[3] = tested on: LXRa homodimer (NR concentration 270 nM)
Summary of the method: as §1

[4] = tested on: LXRb:RXRa (NR concentration 270 nM, RXRa partner concentration 90 nM)
Summary of the method: as §1

[5] = tested on: LXRb homodimer (NR concentration 270 nM)
Summary of the method: as §1

[6] = tested on: PPARa:RXRa (NR concentration 270 nM, RXRa partner concentration 90 nM)
Summary of the method: as §1

[7] = tested on: PPARg:RXRa (NR concentration 180 nM, RXRa partner concentration 90 nM)
Summary of the method: as §1

[8] = tested on: PPARg:RXRa 270nM:90nM, anti-RXR (NR concentration 270 nM, RXRa partner concentration 90 nM)
Summary of the method: as §1

[9] = tested on: PPARg:RXRa 30nM:10nM, anti-RXR (NR concentration 30 nM, RXRa partner concentration 10 nM)
Summary of the method: as §1

[10] = tested on: PPARg:RXRa 90nM:30nM, anti-RXR (NR concentration 90 nM, RXRa partner concentration 30 nM)
Summary of the method: as §1

[11] = tested on: PPARg:RXRa DBDmut IVT, anti-RXR (DBD mutation: RXRa K156A/R161A, NR concentration 270 nM, RXRa partner concentration 90 nM)
Summary of the method: as §1

[12] = tested on: PPARg:RXRa IVT, anti-PPARg (NR concentration 270 nM, RXRa partner concentration 90 nM)
Summary of the method: as §1

[13] = tested on: PPARg DBDmut:RXRa IVT, anti-PPARg (DBD mutation: PPARg1 K132A/R137A, NR concentration 270 nM, RXRa partner concentration 90 nM)
Summary of the method: as §1

[14] = tested on: PPARg DBDmut IVT, anti-PPARg (DBD mutation: PPARg1 K132A/R137A, NR concentration 270 nM)
Summary of the method: as §1

[15] = tested on: PPARg homodimer (NR concentration 180 nM)
Summary of the method: as §1

[16] = tested on: PXR:RXRa (NR concentration 270 nM, RXRa partner concentration 90 nM)
Summary of the method: as §1

[17] = tested on: PXR homodimer (NR concentration 270 nM)
Summary of the method: as §1

[18] = tested on: RARa:RXR (NR concentration 270 nM, RXRa partner concentration 90 nM)
Summary of the method: as §1

[19] = tested on: RARa homodimer (NR concentration 270 nM)
Summary of the method: as §1

[20] = tested on: RARb:RXRa (NR concentration 270 nM, RXRa partner concentration 90 nM)
Summary of the method: as §1

Row | Sequence | PBM binding z-score [1] | PBM binding z-score [2] | PBM binding z-score [3] | PBM binding z-score [4] | PBM binding z-score [5] | PBM binding z-score [6] | PBM binding z-score [7] | PBM binding z-score [8] | PBM binding z-score [9] | PBM binding z-score [10] | PBM binding z-score [11] | PBM binding z-score [12] | PBM binding z-score [13] | PBM binding z-score [14] | PBM binding z-score [15] | PBM binding z-score [16] | PBM binding z-score [17] | PBM binding z-score [18] | PBM binding z-score [19] | PBM binding z-score [20]
1 | ATATGTAGGTTACATCCGGGTCCTTCAGGCTATG | 0.21 | 1.72 | 0.152 | 0.684 | 0.758 | 3.17 | 5.07 | 4.1 | 2 | 3.63 | 7.33 | 7.38 | 2.34 | 1.87 | 0.864 | 0.482 | 0.298 | 0.744 | 0.322 | 0.999
2 | TCATATCGGTAATACAGGTGAAAGTCGGCATCTA | 0.812 | 0.733 | 0.448 | 0.822 | 0.305 | 1.58 | 0.895 | 2.79 | 3.92 | 3.03 | 2.51 | 1.96 | 1.47 | 0.852 | 1.2 | 0.46 | 0.585 | 0.605 | 1.17 | 0.527
3 | CCTCGGAGGACAGAAGGTCAGAGATGTCCGCTTT | 0.986 | 1.24 | 0.141 | 0.889 | -0.867 | 1.55 | 0.383 | 0.542 | -0.288 | 0.432 | -0.271 | 0.124 | -1.91 | -1.27 | 1.03 | 1.41 | 0.164 | 1.93 | 0.613 | 3.01
4 | CCTTACGGGTCAAGGTTATGGCACGGGTGGTACG | 5.49 | 3.7 | 0.0981 | 2.81 | -0.233 | 4.86 | 4.26 | 4.73 | 1.8 | 3.51 | 1.51 | 3.59 | -0.207 | -0.604 | 1.88 | 3.27 | 0.134 | 4.13 | 1.04 | 4.04
5 | CCTACTGGGCCAAATAGGTCATTGATGCCGATAA | 1.09 | 1.66 | 0.941 | 1.91 | -0.592 | 3.18 | 2.07 | 2.92 | 0.838 | 2.18 | 4.31 | 4.63 | 0.236 | -0.456 | 1.27 | 1.88 | 0.588 | 2.32 | 0.564 | 2.23
6 | TCGAGTAGGTTAGTCAGGGCATTCAGCCAACATA | 0.179 | 0.175 | -0.126 | 0.121 | -0.771 | 0.625 | 0.0481 | 0.99 | 1.13 | 0.992 | 1.73 | 1.72 | 0.0156 | -0.832 | 0.613 | 0.173 | 0.204 | 0.135 | 0.35 | 0.484
7 | TCTTGTAGATCAACAGGAGCTTAAGAAAGATCGA | -0.438 | -0.744 | -1.18 | -0.366 | -0.825 | 0.0739 | -0.318 | 0.847 | 2.14 | 1.43 | 1.16 | 0.103 | 0.548 | -0.235 | -1.17 | -0.361 | -0.82 | -0.535 | -0.604 | -0.522
